A selection: hits, their analogues and other compounds. The true share with any hit is near 8%.
TSHR antagonist: antagonists of human thyroid stimulating hormone receptor; P16473; TSHR-expressing cells, TSH-stimulated cAMP HTRF, 2 h; active compounds read low; activity change, negative = inhibition, % at 11.5 µM; 330,000 tested, 0.2% active;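 active means activity change below a set negative limit, meaning inhibition stronger than a set level, cut at about -70% in these data; inconclusive means activity change between two set negative limits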
Target sequence (P16473 whole entry, looked up): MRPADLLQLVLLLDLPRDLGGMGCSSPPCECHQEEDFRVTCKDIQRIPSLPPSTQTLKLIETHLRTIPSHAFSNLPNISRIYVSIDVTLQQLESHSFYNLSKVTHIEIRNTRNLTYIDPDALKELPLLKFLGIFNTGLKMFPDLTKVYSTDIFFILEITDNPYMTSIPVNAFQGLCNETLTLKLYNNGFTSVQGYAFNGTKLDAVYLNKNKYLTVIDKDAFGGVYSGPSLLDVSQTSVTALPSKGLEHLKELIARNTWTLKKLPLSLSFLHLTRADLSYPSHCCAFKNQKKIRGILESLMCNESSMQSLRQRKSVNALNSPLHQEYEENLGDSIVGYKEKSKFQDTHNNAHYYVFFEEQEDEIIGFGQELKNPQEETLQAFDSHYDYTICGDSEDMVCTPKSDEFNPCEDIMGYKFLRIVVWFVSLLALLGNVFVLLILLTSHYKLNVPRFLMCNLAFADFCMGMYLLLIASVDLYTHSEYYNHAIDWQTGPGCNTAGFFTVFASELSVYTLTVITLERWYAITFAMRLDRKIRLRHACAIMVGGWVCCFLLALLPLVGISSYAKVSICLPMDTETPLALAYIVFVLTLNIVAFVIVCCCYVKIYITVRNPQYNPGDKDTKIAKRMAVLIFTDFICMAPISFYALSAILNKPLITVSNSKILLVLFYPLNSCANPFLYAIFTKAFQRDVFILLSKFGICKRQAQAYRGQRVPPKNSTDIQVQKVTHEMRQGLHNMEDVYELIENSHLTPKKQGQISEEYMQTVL
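Freshly harvested TSHR cells receive pin-tooled compound, then EC80 TSH at 4nM final. After 2 hours at 37 deg C, antibody in lysis buffer and cAMP-d2 are added; 30 minutes at ambient temperature precede the HTRF read.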
ELG1 DNA repair: blocks ELG1-dependent DNA repair in HEK293T cells | HEK293T ELG1-luciferase reporter, luminescence, 16 h; DNA damage induced by 5-fluorouridine | Potency, µM (top dose mostly 46.1 µM), actives largely listed as inhibitors | 330,000 tested, 2.3% active | AID 504467; further: nearly all actives have a fitted effect of over 55% in size
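DMSO vehicle served as the neutral condition. Each well held 2,000 cells given 5-fluorouridine plus compound; after 16 hr at 37 °C/5% CO2, ONE-Glo was added and luciferase measured 30 min later.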
Coupling enz: counter-screen for Giardia aldolase inhibitors: coupling enzyme system; AID 2472; activity change, negative = inhibition, % at 58.2 µM, hits read low; coupling enzyme system counterscreen, AmpLite Red fluorescence; 290,000 tested, 0.67% active; in the data active means activity change below about -30%
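First, compound is pin-transferred into glyceraldehyde-3-phosphate coupling-enzyme reagent at 57.5 uM final and held 10 min at RT. Next, substrate, coupling system and AmpLite Red are added. After 20 min RT, fluorescence (525/598 nm) is read.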
RORg inh: ROR gamma (mouse) transcription inhibition; 310,000 tested, 5.4% active; Drosophila S2 Gal4-RORgamma UAS-luciferase reporter, 20 h; AID 2551; Potency, µM (top dose mostly 53.6 µM), hits mostly inhibitors; further: nearly all actives have a fitted effect of over 60% in size
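Schneider cells (Drosophila), stable Gal4 DBD–ROR gamma + UAS-luc; 1 hr cmpd preincubation; Cu2+ induction 700 uM final; 20 hr ambient; luminescence.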
Gal4-VP16 FLuc: inhibits Gal4-VP16 luciferase reporter, ROR gamma counter-screen; Drosophila S2 Gal4-VP16 UAS-luciferase, luminescence, 20 h; Potency, µM (doses to about 53.6 µM), most hits filed as inhibitors; 310,000 tested, 3.5% active;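 further: Gal4-VP16 expression switched on by copper sulfate through the metallothionein promoter; nearly all actives have a fitted effect of over 50% in size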
Of the large screens only hits and unclear results are named; the others gave an inactive call; ! = a repeat was not active. Unless noted, the call rests on the fitted dose curve; in most records, active means well fitted curve in the direction sought with a large enough effect; inconclusive means small, poorly fitted or top-dose-only effect, or another doubt; inactive means no such curve, though single readings can be large; an effect the other way counts as inactive or inconclusive.

CC[C@H](C)[C@H](NC(=O)[C@H](Cc1ccc(O)cc1)NC(=O)[C@H](Cc1cnc[nH]1)NC(=O)[C@H](CCCNC(=N)N)NC(=O)[C@H](CC(C)C)NC(=O)[C@H](C)NC(=O)[C@@H](N)CO)C(=O)N[C@@H](CC(N)=O)C(=O)N[C@@H](CC(C)C)C(=O)N[C@H](C(=O)N[C@H](C(=O)N[C@@H](CCCNC(=N)N)C(=O)N[C@@H](CCC(N)=O)C(=O)N[C@@H](CCCNC(=N)N)C(=O)N[C@@H](Cc1ccc(O)cc1)C(N)=O)[C@@H](C)O)[C@@H](C)CC	none (no result: TSHR antagonist, ELG1 DNA repair)
Cc1ccc(NC(=O)CSCc2ccc(F)cc2)cc1	ELG1 DNA repair inconclusive
Cc1ccccc1OC(=O)c1cccnc1	none
O=C(O)c1ccc(N=Nc2c(O)ccc3ncccc23)cc1	ELG1 DNA repair inconclusive, RORg inh 1.1µM, Gal4-VP16 FLuc 3.2µM
COc1ccc(-c2cc(-c3ccccc3)n[nH]2)c(O)c1	ELG1 DNA repair inconclusive, RORg inh 3.98µM
COC(=O)CN1C(=O)[C@@H]2[C@H](C1=O)[C@@H]1CC(C(=O)OC)=C[C@@H](C(=O)OC)C3C1=C(C(=O)[C@]3(C)NC(=O)c1ccccc1)[C@@H]2C (stereo not given in full)	none (no result: TSHR antagonist, ELG1 DNA repair)
O=C(N/N=C/c1cccnc1)c1ccc([N+](=O)[O-])cc1	none
CCN(CC)S(=O)(=O)c1ccc(N/N=C/c2cccnc2)nc1	none
Cc1ccc2c(c1)N(CC(=O)N1CCCCCC1)C(=O)C(C)O2 (stereo not given)	none
COc1ccc(-c2nc(-c3ccc4c(c3)OCO4)[nH]c2-c2ccc(OC)cc2)cc1	ELG1 DNA repair 18µM
CCCCc1ccc(NC(=S)Nc2cccnc2)cc1	RORg inh 13µM, Gal4-VP16 FLuc 13µM
O=C(N/N=C/c1sc(=O)n(-c2ccccc2)c1Cl)c1ccncc1	ELG1 DNA repair inconclusive, RORg inh 7.1µM, Gal4-VP16 FLuc 11µM
C=CC[C@H](CC(=O)N(CCO)Cc1ccccc1)C(=O)N[C@H](COC(=O)[C@H](CC=C)CC(=O)OC(C)(C)C)Cc1c[nH]c2ccccc12	ELG1 DNA repair 20.6µM (no result: Coupling enz, RORg inh, Gal4-VP16 FLuc)
O=C(Cn1nc(-c2ccccc2)oc1=O)OCC(=O)c1ccccc1	none (no result: Coupling enz, RORg inh, Gal4-VP16 FLuc)
O=C(O)C1CC(=O)N(c2ccc(OCc3ccccc3Cl)cc2)C1 (stereo not given)	RORg inh 14µM, Gal4-VP16 FLuc inconclusive
COc1ccccc1N1CCN(C(=O)CSc2nc3ccccc3nc2N2CCCCC2)CC1	ELG1 DNA repair 16µM
CCC1(CC)NC(=O)N(CC(=O)NC(=O)NCc2ccccc2)C1=O	none
COc1ccc(-c2nc3ccccc3c(=O)n2O)cc1	RORg inh 12.6µM, Gal4-VP16 FLuc inconclusive
Clc1ccccc1OCCCCn1ccnc1	none (no result: Gal4-VP16 FLuc)
CCOC(=O)c1cnc2ccc(OCC)cc2c1NCc1ccccc1OC	ELG1 DNA repair inconclusive, RORg inh 13µM, Gal4-VP16 FLuc inconclusive
CCc1nnc(NC(=O)C(CC)CC)s1	none
O=C(NCC(=O)N1CCN(c2ccccc2O)CC1)c1ccc(Br)o1	none (no result: Coupling enz, RORg inh, Gal4-VP16 FLuc)
Cc1cc(C)c2nc3sc(C(=O)N4CCOCC4)c(N)c3cc2c1	ELG1 DNA repair inconclusive, RORg inh 10µM, Gal4-VP16 FLuc inconclusive
COc1cc2c3nnc(-c4ccc(F)cc4)c-3cn(Cc3cccc(C)c3)c2cc1OC	RORg inh inconclusive, Gal4-VP16 FLuc 10µM
CC(C)c1ccc2oc3nc(N)c(C(=O)O)cc3c(=O)c2c1	RORg inh 7.9µM, Gal4-VP16 FLuc 4µM! (no result: ELG1 DNA repair)
CCC/C=C(\CCC)C(NC(=O)c1ccccc1)c1ccc(C(=O)OC)cc1 (stereo not given)	none (no result: TSHR antagonist, ELG1 DNA repair)
Cc1ccc(Nc2nc(-c3cccnc3)nc3ccccc23)cc1	ELG1 DNA repair inconclusive
COC(=O)[C@@]1(Cc2ccccc2)[C@H]2C(=O)N(C)C(=O)[C@H]2[C@H]2CN=C(SCc3ccc(C)cc3)N21	none (no result: Coupling enz, RORg inh, Gal4-VP16 FLuc)
Cc1cccc(NC(=O)CCCN2C(=S)NC(C)(C)CC2C)c1C (stereo not given)	RORg inh 11µM
COc1ccc(C(=O)NCc2nnc(SCC(=O)Nc3nnc(C)s3)o2)cc1OC	RORg inh inconclusive
CCOC(=O)C1CCN(C(=S)Nc2cccc(C)c2)CC1	Gal4-VP16 FLuc inconclusive
CN1CCN(c2nc(-c3ccccc3)nc(-c3ccccc3)c2C#N)CC1	ELG1 DNA repair inconclusive
Cc1cccc(NC(=S)N/N=C/c2cccc([N+](=O)[O-])c2)c1	RORg inh 1.1µM
CCCC(=O)N(CCc1ccc(OC)cc1)Cc1nc2ccccc2c(=O)[nH]1	ELG1 DNA repair inconclusive, RORg inh 10µM, Gal4-VP16 FLuc inconclusive
COc1ccc(CNC(=O)c2c(C)oc3c2C(=O)c2ccccc2C3=O)cc1	Coupling enz -44.6
COC(=O)/C=C/c1cccc([C@H]2[C@@H]3C=CC[C@@H](C)[C@@H]3C(=O)N2Cc2ccccc2)c1	none
O=[N+]([O-])c1ccc(CSc2ncnc3ccccc23)cc1	ELG1 DNA repair inconclusive, RORg inh 7.9µM
O=C(CSc1nc(N2CCOCC2)nc(N2CCOCC2)n1)Nc1ccc([N+](=O)[O-])cc1	ELG1 DNA repair 16µM (no result: Coupling enz)
COc1cc(/C=N/n2cnnc2)ccc1OC(=O)c1cccnc1	RORg inh inconclusive, Gal4-VP16 FLuc 11µM
CC(C)CN(CC(C)C)C(=S)NC1CCCCC1	RORg inh 2.8µM, Gal4-VP16 FLuc 7.1µM
C=CCOc1c(CNc2cccc(C(=O)O)c2)cccc1OCC	none
COc1ccc2c(c1)-c1c(ssc1=S)C(C)(C)N2C(=O)CSC1=NCCS1	ELG1 DNA repair inconclusive, RORg inh inconclusive
Cc1ccc(C)c(NC(=S)N2CCCCCC2)c1	RORg inh 13µM, Gal4-VP16 FLuc inconclusive
CCN(CC(=O)Nc1ccc(S(=O)(=O)N2CCCC2)cc1)CC(=O)Nc1ccccc1C(F)(F)F	ELG1 DNA repair inconclusive (no result: Coupling enz, RORg inh, Gal4-VP16 FLuc)
O=C(NC(=S)Nc1cc(C(F)(F)F)ccc1N1CCOCC1)c1sc2ccccc2c1Cl	RORg inh 2.2µM, Gal4-VP16 FLuc 4µM
Cc1cc(C2(c3ccc(O)c(C)c3)OC(=O)c3ccccc32)ccc1O	none
COC(=O)c1c(NC(=O)Cc2cccs2)sc(C(=O)N2CCCCC2)c1C	ELG1 DNA repair 25.9µM, RORg inh inconclusive
Cc1ccc(NC(=O)C[n+]2ccn(C3=C([O-])c4ccccc4C3=O)c2)cc1	none
COCCNC(=O)c1cc(-c2ccccc2C)nn1CC1CC(c2cccnc2)=NO1 (stereo not given)	ELG1 DNA repair inconclusive (no result: Coupling enz, RORg inh, Gal4-VP16 FLuc)
Cc1ccc(C2CCN(C(=S)Nc3cccc(C)c3)C2)cc1 (stereo not given)	RORg inh 7.94µM
C/C(=N\NC(=S)NC1CCCCC1)c1c(F)cccc1F	ELG1 DNA repair inconclusive, RORg inh 0.63µM, Gal4-VP16 FLuc 2.8µM
COCCCn1c(SCc2ccccc2)nc2cc(OC)c(OC)cc2c1=N	ELG1 DNA repair 16.4µM, RORg inh inconclusive, Gal4-VP16 FLuc inconclusive
COc1ccc(C(CNC(=O)c2ccc3c(c2)OCCO3)N(C)C)cc1 (stereo not given)	none
Cc1nn(-c2ccccc2)c(N2CCCC2)c1/C=N/NC(=S)Nc1cc(C(F)(F)F)ccc1Cl	RORg inh 1.78µM, Gal4-VP16 FLuc 2.82µM
